# Among all 300,000 compounds or so, about 3,200 (1.1%) were called active. No stated cut-off is given here; in the data, active means inhibition above about 75%; inconclusive means no clear call, values can overlap the other calls; inactive means below that; tested in HMLE shEcad cells. The sample as a whole holds a higher share of actives than the screen did.
# Assay: growth suppression of cancer stem-like cells – cell-based, luminescence, primary screen (AID 2717)
# Settings: cancer stem cell-like cells viability, at 7.5 µM, hits give high values
row,Compound,inhibition
1,O=C1C2(Cl)C3(Cl)C4(Cl)C(Cl)(Cl)C5(Cl)C3(Cl)C1(Cl)C5(Cl)C24Cl (stereo not given),101% (active)
2,COC(=O)C1=C(c2ccccc2OCc2ccccc2)C[C@@H]2CC[C@H]1N2C(=O)NCc1ccc(OC)cc1,6.19% (inactive)
3,COc1ccc(-c2nn(CCC#N)cc2C(=O)O)cc1,1.09% (inactive)
4,COC(=O)C1=C(c2ccc(Cl)c(C(F)(F)F)c2)C[C@@H]2CC[C@H]1N2C(=O)NC1CC1,-14.7% (inactive)
5,C[C@]12CCC3C(CC[C@H]4C[C@@H](O)CC[C@]34C)C1CC[C@@H]2O (stereo not given in full),-19.5% (inactive)
6,Nc1ccc([N+](=O)[O-])cc1,22.2% (inactive)
7,O=C(O)C1CSC(c2cccnc2)N1 (stereo not given),-4.58% (inactive)
8,Cc1ccc(-n2c(C)cc(/C=C3\C(=O)NC(=O)N(C)C3=O)c2C)cc1C,-18.6% (inactive)
9,COc1ccc(Br)cc1CNCCc1cccc(Cl)c1,35.5% (inactive)
10,CCCCCCCCCCCCn1ccc(=N)cc1,102% (active)
11,O=C1NC(=O)N(Cc2ccco2)C(=O)/C1=C\c1ccc(-c2ccc(F)cc2)o1,-3.26% (inactive)
12,N=c1ccccn1Cc1ccccc1,1.97% (inactive)
13,COC(=O)C1=C(c2ccc(-c3ccccc3)c(F)c2)C[C@@H]2CC[C@H]1N2C(=O)NCc1ccc(F)cc1,36.3% (inactive)
14,C[C@]12CCC3C(CC[C@H]4C[C@@H](O)CC[C@]34C)C1C[C@@H](O)[C@H]2O (stereo not given in full),-9.01% (inactive)
15,O=C1NC(=O)N(CCc2ccc(F)cc2)C(=O)/C1=C/C=C/c1ccccc1,89.8% (active)
16,CC(=O)NC(=O)NC(C)Cc1ccccc1 (stereo not given),-9.41% (inactive)
17,CC(Cc1ccccc1)NC=O (stereo not given),-4.89% (inactive)
18,COC(=O)C1=C(c2cccc(OCc3ccccc3)c2)C[C@@H]2CC[C@H]1N2C(=O)NCc1ccc(Br)cc1,30% (inactive)
19,COC(=O)C1=C(c2c(C)noc2C)C[C@@H]2CC[C@H]1N2C(=O)NCc1ccc2c(c1)OCO2,2.81% (inactive)
20,CC(Cc1ccccc1)NCCC(c1ccccc1)c1ccccc1 (stereo not given),86.3% (active)
21,COC(=O)C1=C(c2ccc(F)cc2OCc2ccccc2)C[C@@H]2CC[C@H]1N2C(=O)NCc1ccc2[nH]ccc2c1,9.97% (inactive)
22,CC(Cc1cccs1)NCc1ccc(Cl)cc1 (stereo not given),-5.86% (inactive)
23,O=C(O)COc1ccccc1/C=C1\C(=O)NC(=O)N(CCC2=CCCCC2)C1=O,-7.06% (inactive)
24,C[C@]12CC[C@H](O)CC1=C([N+](=O)[O-])CC1C2CC[C@@]2(C)C1CC[C@@H]2O (stereo not given in full),19.8% (inactive)
25,CCC1(C)CC(CCNCc2ccc(N(C)C)cc2)(c2ccc(F)cc2)CCO1 (stereo not given),15% (inactive)
26,Cc1ccc(P(=S)(c2ccc(C)o2)N2CCOCC2)o1,76.5% (active)
27,C[C@]12CC[C@H](O)C[C@H]1CC[C@@H]1C2CC[C@]2(C)[C@@H](C3=CC(=O)OC3)[C@@H](O)C[C@]12O (stereo not given in full),85% (active)
28,CCC(=O)c1ccc(OCC(=O)N2CCN(CC(=O)Nc3ccc(C)cc3)CC2)cc1,-4.41% (inactive)
29,COC(=O)C1=C(c2ccc(F)cc2OCc2ccccc2)C[C@@H]2CC[C@H]1N2C(=O)NCc1ccc(Cl)cc1,15.5% (inactive)
30,N#Cc1ccc(Cn2cc(C(=O)c3ccco3)c3ccccc32)cc1,6.82% (inactive)

# Reference: PubChem BioAssay AID2717 (Broad Institute, 2010)
